What all share (format): functional
In assay [1] the target is Solute carrier family 2, facilitated glucose transporter member 1 (Homo sapiens) (UniProt P11166). Nature of the assay: ST_JUDE_LEISH: Cytotoxicity at 2uM final concentration against transgenic Leishmania Mexicana promastigotes LmGLUT1 that are glucose transport deficient and complemented with the human glucose transporter GLUT1. Activity is measured by DNA content using SYBR green in vitro.

Assay [2] has as its target Hexose transporter 1 (Plasmodium falciparum) (UniProt O97467). Description: ST_JUDE_LEISH: Cytotoxicity at 2uM final concentration against transgenic Leishmania Mexicana promastigotes LmPfHT that are glucose transport deficient and complemented with the Plasmodium falciparum hexose transporter. Activity is measured by DNA content using SYBR green in vitro.
Assay [3] deals with Glucose transporter (Leishmania mexicana) (UniProt O61059). Description: ST_JUDE_LEISH: Cytotoxicity at 2uM final concentration against transgenic Leishmania Mexicana promastigotes LmGT2 that are glucose transport deficient and complemented with the L. Mexicana glucose transporter 2. Activity is measured by DNA content using SYBR green in vitro.

Solute carrier family 2, facilitated glucose transporter member 1 (Homo sapiens), sequence (P11166 whole entry): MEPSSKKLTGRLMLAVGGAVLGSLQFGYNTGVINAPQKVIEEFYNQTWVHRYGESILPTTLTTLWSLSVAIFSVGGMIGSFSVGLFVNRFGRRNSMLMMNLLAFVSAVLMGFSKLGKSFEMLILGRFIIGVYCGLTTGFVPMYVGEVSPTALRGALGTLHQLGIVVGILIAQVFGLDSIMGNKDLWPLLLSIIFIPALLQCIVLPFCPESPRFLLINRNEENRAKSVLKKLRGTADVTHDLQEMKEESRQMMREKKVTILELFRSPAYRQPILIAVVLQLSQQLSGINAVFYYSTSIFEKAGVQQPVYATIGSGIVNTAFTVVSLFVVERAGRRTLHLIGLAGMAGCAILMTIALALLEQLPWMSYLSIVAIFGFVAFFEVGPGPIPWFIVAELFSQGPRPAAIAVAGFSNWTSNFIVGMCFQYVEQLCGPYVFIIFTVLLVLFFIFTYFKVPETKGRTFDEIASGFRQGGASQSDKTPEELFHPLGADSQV

As to `CCOc1cc(-c2nnc3[nH]c(=O)n(C)c(=O)c3n2)ccc1OC(C)C`, the inhibition in assay [1] was 2.56%; in assay [2] it was 2.55%; in assay [3], -1.04%.

Take `O=C(CNC(=O)c1ccc(O)cc1)Nc1ccc(-c2cccc(-c3nc4cc(C(F)(F)F)ccc4[nH]3)c2)cc1`: the inhibition in assay [1] stood at 8.61%; in assay [2], 8.61%; in assay [3] it was 8.38%.

Take `Cc1nc(Nc2ccc(C)c(Cl)c2)c2c(C)noc2n1`: the inhibition in assay [1] was 5.28%; in assay [2] it was 4.91%; in assay [3], 4.71%.

As to `COc1ccc(CNC(=O)Nc2cc3cc(-c4ccc(CN(C)C)cc4)ccc3n3c(C)nnc23)cc1`, the figures for the inhibition in assay [1], in assay [2] and in assay [3] were 4.84%, 2.93% and 3.32%, respectively.

As for `Cc1nc2nc(N)nc(N)c2c(C)c1Cc1ccc([N+](=O)[O-])cc1`, the inhibition in assay [1] was 5.73%; in assay [2] it was 3.25%; in assay [3], -0.24%.

As to `O=C(Nc1ccc(Cn2ncc(N3CCCNCC3)c(Cl)c2=O)cc1)Nc1ccc(OCc2ccccc2)cc1`, the inhibition was -0.85% in assay [1], -0.65% in assay [2] and -1.2% in assay [3].

Regarding `Cc1cccc2nc(-c3cccc(-c4ccc(CNCCc5ccncc5)cc4)c3)[nH]c12`, the inhibition in assay [1] was 0.46%; in assay [2] it was -0.37%; in assay [3] it was -0.84%.

Regarding `Clc1cccc(C=NNc2nc(=Nc3ccccc3)[nH]c(=Nc3ccccc3)[nH]2)c1`, the inhibition was 8.44% in assay [1], 5.13% in assay [2] and 3.05% in assay [3].

For `CCCN(Cc1nnc(-c2cccs2)o1)C(=O)CSc1nnnn1-c1cc(C)cc(C)c1`, the inhibition was found to be 4.84% in assay [1], 5.88% in assay [2] and 2.71% in assay [3].

For `CCCN(CC1CC1)c1ncc(-c2ccccc2CNCc2ccccc2O)cn1`, the results for the inhibition in assay [1], in assay [2] and in assay [3] were 11.8%, 8.72% and 4.56%, respectively.

As for `CC(=O)Nc1ccc(CN(Cc2ccc(F)cc2)Cc2ccc3c(c2)OCO3)cc1`, the figures for the inhibition in assay [1], in assay [2] and in assay [3] were 2.71%, 1.82% and 3.2%, respectively.

For `CCCCCN1CCCN(Cc2cccc(NC(=O)c3ccc4ccccc4c3)c2)CC1`, the figures for the inhibition in assay [1], in assay [2] and in assay [3] were 4.56%, 4.49% and 4.95%, respectively.

Turning to `N=c1n(Cc2ccccc2)c2ccccc2n1CC(O)c1ccc(Cl)c(Cl)c1` (centres undefined), the inhibition in assay [1] was -0.72%; in assay [2], 1.71%; in assay [3] it was 1.3%.

Regarding `CCCn1c(Sc2ccc(C#N)c([N+](=O)[O-])c2)nnc1-c1ccc(N(C)C)cc1`, the values for the inhibition in assay [1], in assay [2] and in assay [3] were 5.64%, 4.8% and 3.14%, respectively.

Regarding `O=C(C1CCCC1)N1CCOC(CCN2CCC(c3ccccc3)CC2)(c2ccc(Cl)c(Cl)c2)C1` (centres undefined), the inhibition in assay [1] is 11.9%; in assay [2], 11.5%; in assay [3] it was 11.7%.

For `COc1ccc(CN2CCCN(Cc3cccc(NC(=O)c4ccc(-c5ccccc5)cc4)c3)CC2)cc1`, the inhibition was -0.75% in assay [1], -1.14% in assay [2] and -4.3% in assay [3].

As for `Cc1cc2nc(N/C(N)=N/C(=O)NC3CCCCC3)nc(C)c2cc1C`, the inhibition was determined as 3.18% in assay [1], 3.48% in assay [2] and 0.78% in assay [3].

Consider `O=C(Nc1cccc(-c2ccc(-c3nc4cc(F)ccc4[nH]3)s2)c1)c1cccnc1`, for which the inhibition stood at 5.68% in assay [1], 4.85% in assay [2] and 3.13% in assay [3].

Regarding `CCOc1cc(Br)c(C(C)NC(=O)c2ccccc2)cc1OCC` (centres undefined), the inhibition is 1.08% in assay [1], 0.92% in assay [2] and 1.97% in assay [3].

For `Cc1nc2c(Nc3nc(-c4ccncc4)cs3)ncnc2n1-c1ccccc1Cl`, the inhibition in assay [1] amounted to 45.1%; in assay [2], 38.8%; in assay [3], 13.4%.

For `COc1ccccc1NC(=O)Nc1cccc(-c2ccc(-c3nc4cc(C(F)(F)F)ccc4[nH]3)cc2)c1`, the inhibition in assay [1] amounted to 2.16%; in assay [2] it was 2.07%; in assay [3], 0.72%.

With `Cn1cccc1CCNCc1ccc(-c2cccc(-c3nc4cc(F)ccc4[nH]3)c2)cc1`, the figures for the inhibition in assay [1], in assay [2] and in assay [3] were 3.65%, 3.24% and 3.01%, respectively.

In the case of `O=C(Nc1cccnc1)c1cn(-c2ccccc2)nc1-c1cccs1`, the inhibition in assay [1] is 3.18%; in assay [2], 1.81%; in assay [3], -1.31%.

Consider `N#Cc1ccc(CN2CCCN(Cc3cccc(NC(=O)c4ccc(-c5ccccc5)cc4)c3)CC2)cc1`, for which the inhibition is 1.73% in assay [1], 9.67% in assay [2] and 4.12% in assay [3].

Take `Cn1nccc1C(=O)NCCNCc1ccc(-c2ccc(-c3nc4ccccc4[nH]3)s2)cc1`: the inhibition in assay [1] is 4.38%; in assay [2] it was 3.81%; in assay [3], 0.63%.

As for `COc1cc2nc(N3CCC(CNC(=O)/C=C/c4cccc(C)c4)CC3)nc(N)c2cc1OC`, the inhibition was 7.71% in assay [1], 0.18% in assay [2] and -0.03% in assay [3].

`CC(C)(C)c1ccc2[nH]c(-c3ccc(C(=O)NCCCc4ccccc4)cc3)nc2c1`: the inhibition was 2.42% in assay [1], 2.97% in assay [2] and -0.47% in assay [3].

Regarding `Cc1ccc2nc3c(cc(C(=O)NCCc4ccccc4)c(=N)n3CCCOC(C)C)c(=O)n2c1`, the inhibition in assay [1] is -0.01%; in assay [2] it was 0.31%; in assay [3], -1.76%.

With `Cc1ccccc1Nc1cc(Nc2ccccc2C)c2ccccc2n1`, the inhibition stood at 42.9% in assay [1], 42.2% in assay [2] and 16.1% in assay [3].

As to `CCOC(=O)C1=C(C)N=c2sc(=Cc3cc(Cl)ccc3O)c(=O)n2C1c1ccc(OC)cc1` (centres undefined), the figures for the inhibition in assay [1], in assay [2] and in assay [3] were -0.92%, 0% and 0.91%, respectively.

`COc1ccc(Cl)cc1N1CCN(CCCNC(=O)c2ccc(-c3nc4cc(Cl)c(F)cc4[nH]3)c(F)c2)CC1`: the inhibition in assay [1] came out at 6.94%; in assay [2], 2.24%; in assay [3], 4.99%.

With `CN(C)Cc1ccc(O)c(-c2ccc(C(C)(C)C)cc2)n1`, the inhibition in assay [1] was -0.79%; in assay [2], 0.1%; in assay [3], 2.74%.

Consider `COc1ccc2nccc([C@@H](O)CN3CCC(NC(=O)/C=C/c4cccc(-c5ccccc5)c4)CC3)c2c1`, for which the inhibition in assay [1] came to 7.76%; in assay [2], 6.73%; in assay [3] it was 0.36%.

The values are drawn from ChEMBL document CHEMBL3433997, “St. Jude Leishmania screening dataset” (2016).
